# Experimental data taken from PubChem BioAssay (NCATS).
# A number with no mark means an inactive call. Records with an inconclusive call do not appear. Where a call stands in place of a potency, no number is given. The source made the active and inactive calls. Calls come from the whole dose curve; as a rule, active = well fitted curve in the direction sought with a large enough effect; inconclusive = small, poorly fitted or top-dose-only effect, or another doubt; inactive = no such curve, though single readings can be large; an effect the other way counts as inactive or inconclusive.
# Key:
# [1] = molecular target: Cytochrome P450 3A4 (Homo sapiens) (UniProt P08684); experiment: qHTS Assay for Inhibitors and Substrates of Cytochrome P450 3A4 (AID 884); note: nearly all actives have a fitted effect of over 50% in size; note: potency is the fitted concentration of half-maximal effect; for activity change, negative = inhibition: series mostly up to about 57 µM
# Cytochrome P450 3A4 (Homo sapiens), sequence (P08684 whole entry, looked up): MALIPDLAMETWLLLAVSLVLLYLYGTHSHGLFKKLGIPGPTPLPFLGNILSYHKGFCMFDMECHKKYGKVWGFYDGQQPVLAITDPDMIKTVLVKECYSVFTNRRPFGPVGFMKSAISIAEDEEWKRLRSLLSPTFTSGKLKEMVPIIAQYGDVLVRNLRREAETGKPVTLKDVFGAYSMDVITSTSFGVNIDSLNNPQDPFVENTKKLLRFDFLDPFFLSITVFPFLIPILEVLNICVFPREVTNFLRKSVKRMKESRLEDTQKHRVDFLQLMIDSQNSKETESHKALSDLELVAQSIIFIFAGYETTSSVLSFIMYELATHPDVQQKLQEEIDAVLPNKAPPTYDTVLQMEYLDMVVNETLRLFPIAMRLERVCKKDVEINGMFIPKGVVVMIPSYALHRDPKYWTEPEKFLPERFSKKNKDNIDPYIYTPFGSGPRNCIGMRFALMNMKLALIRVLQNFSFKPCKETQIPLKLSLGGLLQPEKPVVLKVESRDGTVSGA
# Method in brief: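 Luminescent readout of luciferin produced by CYP3A4 (20 nM) dealkylation of Luciferin-PPXE, 25 uM (its KM). NADPH-driven reaction ran 60 min at RT after 10 min compound preincubation; data scaled to 57 uM ketoconazole as 100% inhibition.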
# [2] = molecular target: Cytochrome P450 2C19 (Homo sapiens) (UniProt P33261); experiment: qHTS Assay for Inhibitors and Substrates of Cytochrome P450 2C19 (AID 899); note: nearly all actives have a fitted effect of over 60% in size; note: potency is the fitted concentration of half-maximal effect
# Cytochrome P450 2C19 (Homo sapiens), sequence (P33261 whole entry, looked up): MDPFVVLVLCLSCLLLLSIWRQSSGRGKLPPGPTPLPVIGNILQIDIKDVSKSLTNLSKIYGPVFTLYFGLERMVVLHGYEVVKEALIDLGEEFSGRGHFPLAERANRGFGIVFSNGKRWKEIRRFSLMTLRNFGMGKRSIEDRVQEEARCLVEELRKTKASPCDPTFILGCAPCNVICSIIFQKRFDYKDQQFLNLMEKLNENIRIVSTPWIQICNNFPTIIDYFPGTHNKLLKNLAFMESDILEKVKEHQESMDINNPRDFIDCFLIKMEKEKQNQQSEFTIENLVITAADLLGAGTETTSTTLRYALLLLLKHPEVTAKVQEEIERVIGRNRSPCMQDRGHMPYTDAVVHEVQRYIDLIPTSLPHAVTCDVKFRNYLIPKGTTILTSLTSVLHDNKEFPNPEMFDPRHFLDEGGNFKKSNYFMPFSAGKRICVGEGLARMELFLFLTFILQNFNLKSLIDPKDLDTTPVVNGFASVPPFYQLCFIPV
# Method in brief: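 Signal comes from luciferase acting on luciferin released by CYP2C19-mediated hydroxylation of Luciferin-H EGE, 10uM (KM). Assay mix: 5nM enzyme, 50mM KPO4; 60 min at 37C with NADPH regeneration. Data normalized against 57uM ketoconazole.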
# [3] = molecular target: Cytochrome P450 2D6 (Homo sapiens) (UniProt P10635); experiment: qHTS Assay for Inhibitors and Substrates of Cytochrome P450 2D6 (AID 891); note: nearly all actives have a fitted effect of over 60% in size; note: potency is the fitted concentration of half-maximal effect;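 for activity change, negative = inhibition: luciferin methyl ether substrate demethylated by CYP2D6 with NADPH regeneration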
# Cytochrome P450 2D6 (Homo sapiens), sequence (P10635 whole entry, looked up): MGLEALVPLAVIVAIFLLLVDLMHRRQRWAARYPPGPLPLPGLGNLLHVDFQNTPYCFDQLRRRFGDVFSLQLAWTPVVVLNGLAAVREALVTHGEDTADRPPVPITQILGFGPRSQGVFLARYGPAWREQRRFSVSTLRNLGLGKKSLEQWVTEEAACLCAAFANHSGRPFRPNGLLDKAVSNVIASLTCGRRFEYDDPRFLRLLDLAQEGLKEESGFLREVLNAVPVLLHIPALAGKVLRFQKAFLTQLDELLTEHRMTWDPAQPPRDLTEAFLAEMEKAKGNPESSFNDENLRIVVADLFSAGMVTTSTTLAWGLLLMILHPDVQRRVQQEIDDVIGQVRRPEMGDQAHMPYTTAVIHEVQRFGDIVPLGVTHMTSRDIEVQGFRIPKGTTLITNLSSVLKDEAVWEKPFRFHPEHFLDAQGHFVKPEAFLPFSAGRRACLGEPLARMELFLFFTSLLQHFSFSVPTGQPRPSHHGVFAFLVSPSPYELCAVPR
# Method in brief: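 Luminescent read-out of luciferin formed by 5 nM human CYP2D6 demethylating 30 uM Luciferin-ME EGE (Km level) over 60 min at room temperature after NADPH regeneration addition. Data normalized to full inhibition by 1.43 uM quinidine.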
# [4] = molecular target: Cytochrome P450 3A4 (Homo sapiens) (UniProt P08684); experiment: qHTS Assay for Activators of Cytochrome P450 3A4 (AID 885); note: nearly all actives have a fitted effect of over 65% in size
# Method in brief: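 Activators are scored by enhanced luminescence from CYP3A4 conversion of luciferin-PPXE (25uM, equal to KM) to luciferin, after 60 min at RT with an NADPH-regenerating system.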
# [5] = Confirmation and Secondary Assay for Modulators of Hemoglobin Beta Chain Splicing at IVS2 705 locus (AID 930);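 note: HeLa cells stably expressing the EGFP-705 splicing reporter; GFP fluorescence per well restored by corrected splicing of the IVS2-705 intron in EGFP; series mostly up to about 46 µM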
# Method in brief: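 Secondary splice-site specificity test uses HeLa expressing CMV-driven EGFP interrupted by IVS2-705; cells were treated 2 days at 37C with 500 nM antisense PNA as positive control.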
# [6] = Confirmation and Secondary Assay for Modulators of Hemoglobin Beta Chain Splicing at IVS2 654 locus (AID 910);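 note: HeLa cells stably carrying EGFP split by mutant beta-globin IVS2-654 intron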
# Method in brief: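 HeLa cells stably expressing EGFP interrupted by β-globin IVS2-654 intron, seeded overnight in Opti-MEM/2% FCS, then treated 2 days at 37 °C. Restored splicing read as total peak GFP intensity per well by laser scanning cytometry (488 nm excitation, 500–520 nm emission); 500 nM antisense PNA as control.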
smiles,measurement,setting,value
CCOC(=O)OCC1OC(c2ccc(C(C)=O)cc2)C=CC1Oc1ccc(-c2ccccc2)cc1 (stereo not given),"activity change, negative = inhibition",[1],-27.8% [at 11.4 µM]
same,Potency,[2],inactive
CC(=O)c1ccc(OC2C=CC(c3ccc(Cl)cc3)OC2CO)cc1 (stereo not given),"activity change, negative = inhibition",[1],-21.5% [at 11.4 µM]
same,Potency,[3],inactive
same,Potency,[2],5.01 µM (active)
CC1C=CCCOC1c1ccccc1 (stereo not given),"activity change, negative = inhibition",[1],-13.6% [at 11.4 µM]
same,Potency,[3],inactive
C=CC(C1=CC(=O)C(OC)=CC1=O)c1ccc(OC)cc1 (stereo not given),Potency,[1],25.1 µM (active)
same,Potency,[4],inactive
same,outcome,[5],inactive
COC(=O)NC(c1ccc(F)cc1)C(C(C)=O)C(=O)OC (stereo not given),"activity change, negative = inhibition",[1],-15% [at 11.4 µM]
same,Potency,[2],inactive
COc1cc(O)c(C(=O)/C=C/c2ccc(O)c(OC)c2)c(OC)c1,Potency,[1],7.94 µM (active)
same,Potency,[4],inactive
same,outcome,[5],inactive
O=C1C2Cc3c([nH]c4ccccc34)C(c3ccccc3)N2C(=O)C2Cc3c([nH]c4ccccc34)C(c3ccccc3)N12 (stereo not given),"activity change, negative = inhibition",[1],-20.8% [at 11.4 µM]
same,Potency,[3],inactive
same,Potency,[2],inactive
CSCCC(NC=O)C(=O)NC(CC(C)C)C(=O)NC(Cc1ccccc1)C(=O)O (stereo not given),Potency,[1],inactive
same,outcome,[6],inactive
CC1(C)OC(C(O)(c2cc(C(F)(F)F)cc(C(F)(F)F)c2)c2cc(C(F)(F)F)cc(C(F)(F)F)c2)C(C(O)(c2cc(C(F)(F)F)cc(C(F)(F)F)c2)c2cc(C(F)(F)F)cc(C(F)(F)F)c2)O1 (stereo not given),"activity change, negative = inhibition",[1],-21% [at 11.4 µM]
same,Potency,[3],inactive
same,Potency,[2],inactive
COC(=O)NC(CC(C)=O)c1cccs1 (stereo not given),"activity change, negative = inhibition",[1],-9.41% [at 11.4 µM]
same,Potency,[3],inactive
same,Potency,[2],inactive
CCOC(=O)OCC1OC(c2ccccc2)C=CC1Oc1ccc2oc(=O)cc(C)c2c1 (stereo not given),"activity change, negative = inhibition",[1],-10.6% [at 11.4 µM]
same,Potency,[3],inactive
same,Potency,[2],inactive
COc1ccc(-c2cc(=O)c3ccccc3o2)cc1,Potency,[1],2 µM (active)
same,Potency,[4],inactive
same,outcome,[5],inactive
C/C=C/OC(=O)NC(c1ccccc1)[C@]1(C(C)=O)CCOC1=O (stereo not given in full),Potency,[1],0.0316 µM (active)
same,Potency,[3],inactive
same,Potency,[2],0.158 µM (active)
COc1ccc(/C=C/C(=O)c2cc(O)ccc2O)cc1,Potency,[1],inactive
same,outcome,[6],inactive
same,outcome,[5],inactive
O=C(O)C1Cc2c([nH]c3ccccc23)C(c2ccccc2)N1 (stereo not given),"activity change, negative = inhibition",[1],-14.4% [at 11.4 µM]
same,Potency,[2],inactive
CCOC(=O)OCC1OC(c2ccccc2)C=CC1OC(=O)OCC (stereo not given),"activity change, negative = inhibition",[1],-18.7% [at 11.4 µM]
same,Potency,[3],inactive
same,Potency,[2],3.98 µM (active)
COC(=O)NC(c1ccccc1)[C@]1(C(C)=O)CCCC1=O (stereo not given in full),"activity change, negative = inhibition",[1],-20.1% [at 11.4 µM]
same,Potency,[3],inactive
same,Potency,[2],inactive
CC1(C)C(=O)C=C[C@@]2(C)C1C=C[C@@]1(C)C2CC[C@@]2(C)C(c3ccoc3)OC(=O)C3OC312 (stereo not given in full),Potency,[1],7.94 µM (active)
same,Potency,[4],inactive
same,outcome,[5],inactive
COC(=O)NC(c1cccc(F)c1)C(C(C)=O)C(=O)OC (stereo not given),"activity change, negative = inhibition",[1],-17.1% [at 11.4 µM]
same,Potency,[3],inactive
same,Potency,[2],inactive
CCCNC(=O)OC[C@@H]1O[C@H](CCO/N=C\[C@@H](C)[C@H](OCc2ccccc2)C(C)C)C=C[C@@H]1Oc1ccc(OC)cc1,Potency,[1],3.98 µM (active)
same,Potency,[2],3.16 µM (active)
CC1CCC(C(=O)O)NC1c1cccc(N2CCCC2=O)c1 (stereo not given),"activity change, negative = inhibition",[1],-12.3% [at 11.4 µM]
same,Potency,[3],inactive
same,Potency,[2],inactive
CC(=O)OC1CC(OC(C)=O)[C@]2(C)C(CC(OC(C)=O)[C@@]3(C)C4=CC(=O)OC(c5ccoc5)[C@]4(C)CCC32)C1(C)C (stereo not given in full),Potency,[1],10 µM (active)
same,Potency,[4],inactive
same,outcome,[5],inactive
Cc1ccccc1OC1C=CC(C#Cc2ccc(Br)cc2)OC1CO (stereo not given),"activity change, negative = inhibition",[1],-26.7% [at 11.4 µM]
same,Potency,[3],inactive
same,Potency,[2],inactive
C[C@@H]1/C=C\CC(=O)OC[C@H]2O[C@@H](C=C[C@@H]2O)[C@H](C)/C=C\CC(=O)OC1,"activity change, positive = activation",[4],-35.6% [at 11.4 µM]
same,Potency,[3],inactive
COc1ccc(OC)c(-c2ccccc2/C=N/NS(=O)(=O)c2ccc(C)cc2)c1,"activity change, positive = activation",[4],-59.9% [at 11.4 µM]
same,Potency,[3],inactive
same,Potency,[2],0.1 µM (active)
CCC/C=C/C1C(=O)C2OC2C2(OCC(CC)(CC)CO2)C1CO (stereo not given),"activity change, positive = activation",[4],-53.3% [at 11.4 µM]
same,Potency,[3],inactive
CCC[C@@H]1C[C@@]1(CCC)C(NC(=O)OCc1ccccc1)c1ccc(-c2ccccc2)cc1 (stereo not given in full),Potency,[4],inactive
same,Potency,[3],7.94 µM (active)
same,Potency,[2],1.26 µM (active)
CCCCCCCC#Cc1ccccc1C(NC(=O)OC)C(C(=O)OC)C(=O)OC (stereo not given),"activity change, positive = activation",[4],-56.4% [at 11.4 µM]
same,Potency,[3],inactive
